Among the test systems are NCI-H23 lung; NCI-H226 lung; NCI-H322M lung; HOP-62 NSCLC; NCI-H460 lung; NCI-H522 lung; A549/ATCC NSCLC; 786-0 renal; DU-145 prostate; K-562 leukemia; MALME-3M melanoma; MDA-MB-231 breast; RXF 393 renal; SF-268 CNS; SF-295 CNS; SF-539 CNS; UACC-257 melanoma; M14 melanoma; COLO 205 colon; HCT-15 colon.
Test in all cases: NCI-60 one-dose screen, 48 h (100 = growth as untreated, 0 = no growth, -100 = all killed)
What all share (settings): 10 µM unless noted

SMILES strings stand for the structures. Compounds without any hit were thinned out: in the full panel of roughly 83,000, 20% have a hit.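 48-hour exposure, single concentration, 96-well plates; percent growth endpoint where 0 means no net growth. Active: below 10.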 A number with no mark means an inactive call. Activity calls are given as the source filed them.

Regarding `O=C1OC(c2ccc(-c3ccccc3)cc2)=C/C1=C/c1cccs1`, the growth with NCI-H23 lung is 88.6%; in the experiment on NCI-H226 lung, 63.6%; in the experiment on NCI-H322M lung, 99.7%; with HOP-62 NSCLC it was 101%; in the experiment on NCI-H460 lung it was 105%; with NCI-H522 lung, 63%. For the same compound, the growth is 83.6% in the experiment with A549/ATCC NSCLC; 90.3% in the experiment on 786-0 renal; 103% with DU-145 prostate; 87.8% in the experiment on K-562 leukemia; 98.2% with MALME-3M melanoma; 75.3% in the experiment with MDA-MB-231 breast. In addition, the growth in the experiment on RXF 393 renal was 84.6%; in the experiment with SF-268 CNS it was 88.5%; in the experiment on SF-295 CNS, 95.8%; in the experiment on SF-539 CNS, 106%; in the experiment with UACC-257 melanoma it was 106%; in the experiment on M14 melanoma it was 90.3%.
In the case of `Cc1c(C(N)=O)sc2c1c(=O)n(Cc1ccccc1)c1nnc(S(=O)(=O)CC(=O)Nc3ccc(Cl)cc3)n21`, the growth is 43.2% with NCI-H23 lung; -4.71% (active) in the experiment on NCI-H226 lung; 34.8% in the experiment with NCI-H322M lung; -26.9% (active) in the experiment with HOP-62 NSCLC; -20.8% (active) in the experiment on NCI-H460 lung; 16.9% with NCI-H522 lung. In addition, the growth was 28.5% in the experiment on A549/ATCC NSCLC; 3.47% (active) in the experiment on 786-0 renal; 47.2% with COLO 205 colon; 43.9% in the experiment on DU-145 prostate; 30% with MALME-3M melanoma; 20.5% in the experiment on MDA-MB-231 breast. Moreover, the growth in the experiment on RXF 393 renal is 41.8%; with SF-268 CNS it was 73.6%; with SF-295 CNS, 35.1%; with UACC-257 melanoma, 47.4%; with M14 melanoma, 45.2%; with HCT-15 colon, 73.1%.
`O=C1c2ccccc2-c2c1nc1ccccc1[n+]2[O-]`: the growth was 102% with NCI-H23 lung; 106% with NCI-H226 lung; 97% in the experiment on NCI-H322M lung; 102% in the experiment on HOP-62 NSCLC; 102% in the experiment with NCI-H460 lung; 93.1% with NCI-H522 lung. Also, the growth in the experiment on A549/ATCC NSCLC is 108%; in the experiment on 786-0 renal, 103%; in the experiment with COLO 205 colon it was 111%; in the experiment with DU-145 prostate it was 108%; in the experiment with MALME-3M melanoma it was 90.2%; with MDA-MB-231 breast it was 108%. Besides, the growth is 98.2% in the experiment with SF-268 CNS; 108% in the experiment on SF-295 CNS; 101% in the experiment with SF-539 CNS; 107% in the experiment with UACC-257 melanoma; 97.9% in the experiment with M14 melanoma; 101% in the experiment on HCT-15 colon.
As to `Cc1ccc(NC(=O)COC(=O)c2ccc(S(=O)(=O)N3CCCCCC3)cc2)cc1`, the growth in the experiment with NCI-H23 lung was 107%; in the experiment with NCI-H226 lung, 90.8%; in the experiment with NCI-H322M lung, 131%; in the experiment on HOP-62 NSCLC, 96.4%; in the experiment on NCI-H460 lung, 106%; in the experiment with NCI-H522 lung, 96%. For the same compound, the growth was 97.2% with A549/ATCC NSCLC; 103% in the experiment on 786-0 renal; 108% in the experiment with DU-145 prostate; 103% in the experiment on K-562 leukemia; 127% with MALME-3M melanoma; 101% in the experiment on MDA-MB-231 breast. Moreover, the growth in the experiment on RXF 393 renal is 88.9%; in the experiment on SF-268 CNS, 94.6%; in the experiment with SF-295 CNS it was 88.9%; in the experiment with SF-539 CNS it was 105%; with UACC-257 melanoma it was 94.3%; with M14 melanoma, 126%. Besides, in the experiment on HCT-15 colon, the growth was 105%.
For the compound `NC(N)=N/N=C(/c1ccccc1)c1ccc(Cl)cc1`, the growth was 83.9% in the experiment with NCI-H23 lung; 88.8% in the experiment with NCI-H226 lung; 57.7% with NCI-H322M lung; 85% in the experiment with HOP-62 NSCLC; 52.3% in the experiment on NCI-H460 lung; 59.5% with NCI-H522 lung. In addition, the growth in the experiment on A549/ATCC NSCLC is 68.3%; with 786-0 renal, 69.1%; with DU-145 prostate, 83%; in the experiment with K-562 leukemia, 42.5%; with MALME-3M melanoma, 115%; in the experiment on MDA-MB-231 breast, 105%. Moreover, the growth in the experiment on RXF 393 renal is 94.9%; in the experiment with SF-268 CNS, 62.2%; in the experiment on SF-539 CNS it was 93.3%; with UACC-257 melanoma, 38.4%; in the experiment with M14 melanoma, 59.6%; in the experiment on HCT-15 colon, 56.6%.
Turning to `CC/C(=C\c1ccc(N(C)C)cc1)c1nc2ccccc2c(=O)[nH]1`, the growth in the experiment on NCI-H23 lung is 121%; with NCI-H226 lung, 110%; in the experiment with NCI-H322M lung, 104%; in the experiment on HOP-62 NSCLC it was 108%; in the experiment on NCI-H460 lung it was 102%; in the experiment on NCI-H522 lung, 103%. The growth in the experiment on A549/ATCC NSCLC was 98%; in the experiment with 786-0 renal it was 94.6%; in the experiment on DU-145 prostate, 105%; in the experiment with K-562 leukemia, 71.4%; with MALME-3M melanoma, 144%; in the experiment with MDA-MB-231 breast, 91.2%. The growth in the experiment on RXF 393 renal was 99.6%; in the experiment with SF-268 CNS, 92.9%; in the experiment with SF-539 CNS, 106%; in the experiment on UACC-257 melanoma, 111%; in the experiment on M14 melanoma, 121%; with HCT-15 colon, 99.8%.
As to `C=C(C)[C@@H]1C/C=C(/C=O)CC[C@@H]2O[C@@]2(C)CC/C=C(\C)CC1`, the growth in the experiment with NCI-H23 lung is 116%; with NCI-H226 lung it was 98.9%; in the experiment on NCI-H322M lung it was 91%; in the experiment with HOP-62 NSCLC, 110%; in the experiment on NCI-H460 lung, 98.7%; in the experiment with NCI-H522 lung, 186%. The growth in the experiment on A549/ATCC NSCLC is 104%; in the experiment with 786-0 renal, 106%; in the experiment on DU-145 prostate, 112%; in the experiment with K-562 leukemia, 136%; in the experiment with MDA-MB-231 breast it was 111%; with RXF 393 renal, 104%. Besides, the growth in the experiment with SF-268 CNS is 112%; in the experiment on SF-539 CNS, 105%; with UACC-257 melanoma, 141%; with M14 melanoma, 115%; in the experiment on HCT-15 colon, 105%.
Take `CCOC(=O)C(C(C)=O)c1nc2sc3cc(Cl)ccc3n2c(=N)c1C#N` (stereo not given): the growth in the experiment on NCI-H23 lung is 78.2%; in the experiment with NCI-H226 lung, 43%; in the experiment with NCI-H322M lung, 105%; with HOP-62 NSCLC it was 102%; in the experiment on NCI-H460 lung, 96.1%; in the experiment on NCI-H522 lung it was 95.2%. Besides, the growth is 90.7% with A549/ATCC NSCLC; 84.5% in the experiment with 786-0 renal; 109% in the experiment on DU-145 prostate; 87.4% in the experiment on K-562 leukemia; 52.5% with MALME-3M melanoma; 62.4% in the experiment with MDA-MB-231 breast. Also, the growth in the experiment with RXF 393 renal was 50.8%; in the experiment with SF-268 CNS, 64.6%; in the experiment on SF-295 CNS it was 74.7%; with SF-539 CNS it was 99.9%; in the experiment with UACC-257 melanoma it was 72.6%; in the experiment on M14 melanoma, 77.8%. Also, in the experiment with HCT-15 colon, the growth was 122%.

These data come from PubChem BioAssay (NCI).
